Results taken from PubChem BioAssay (NCATS).
Results filed as inconclusive are left out. Activity calls are given as the source filed them. The call rests on the fitted dose curve; in most records, active means well fitted cell-killing curve with a large enough effect; inconclusive means small, poorly fitted or top-dose-only effect; inactive means no such curve, though single readings can be large or run the other way.

Assay: qHTS of pediatric cancer cell lines to identify multiple opportunities for drug repurposing: Primary screen for MG 63 (6-TG R) cells (AID 1347105); further: nearly all actives have a fitted effect of over 50% in size
Settings: MG 63 (6-TG R) viability, CellTiter-Glo, 48 h; series mostly up to 46 µM; activity change, negative = cytotoxic: at the top concentration
From the text: Drug repurposing or repositioning has been offered as a strategy for drug development in oncology programs. This approach has special potential for childhood cancers and other rare or orphan diseases, where the expected return on new drug development has been a disincentive to pharmaceuticals. […] In this project we exploit the poly-pharmacology of drugs to discover new indications via phenotypic screening of a panel of 19 well-characterized cell lines derived from solid tumors seen in children and adolescents. The goal is to identify approved drugs with previously unrecognized anticancer properties that has the potential to reveal new mechanisms and biological processes involved in carcinogenesis or drug resistance. We employed a titration-based paradigm (quantitative high-throughput screening or qHTS), where all compounds were tested at multiple concentrations for their effect on cell viability. Concentration-response curves (CRCs) were derived directly from the primary screen, and both potency and efficacy values were used to identify compounds with robust bioactivity profiles. We screened the NIH Chemical Genomics Center (NCGC) Pharmaceutical Collection (NPC) and Mechanism Interrogation Plate (MIPE) small molecule collections of approved and investigational compounds against these cell lines; and measured metabolically active cells after 48 hours of compound treatment as a proxy for cell viability. […] Assay Submitter: Nathalia J. Martinez, National Center for Advancing Translational Sciences, National Institutes of Health, Rockville, MD, USA; email: natalia.martinez@nih.gov Shen, M et al. Quantitative high-throughput phenotypic screening of pediatric cancer cell lines identifies multiple opportunities for drug repurposing. Oncotarget 2017 Dec 19;9(4):4758-4772. PMID 29435139.
The cells were obtained from University of North Carolina (UNC), Pediatric Preclinical Testing Program (PPT), and Coriell Institute (CI). qHTS cell viability assay: Cells were assayed in growth media at a density of 500-1,000 cells/well. Five microliters of cells were dispensed into 1,536-well, white, solid-bottom, TC-treated plates (Greiner Bio One) using a multidrop dispenser and incubated at 37 degrees C, 5% CO2, under a humidified atmosphere for 5 hours. Twenty-three nanoliters of compounds and controls (neutral control DMSO or positive control bortezomib at final concentration of 2.3 µM) were subsequently transferred by Kalypsys pintool. For primary screens, the MIPE collection was tested at 11-point dilutions (final concentrations range from 0.78 nM to 46 µM) and the NPC collection at 8-point dilutions (final concentrations range from 0.59 nM to 46 µM). Compounds tested in follow-up screens were assayed at 11-point dilutions. Cells were incubated for 48 hours, followed by addition of 3 µL of CellTiter-Glo (Promega). After a 15 min incubation at room temperature, samples were analyzed for luminescence intensity using a ViewLux High-throughput CCD imager equipped with clear filters.
On the % scale 0 is the no-effect control and ±100 the full control effect; potency means the concentration at half of the fitted maximal effect.

SMILES | Potency | activity change, negative = cytotoxic
Nc1ncnc2c1c(-c1cnc3[nH]ccc3c1)nn2C1CCCC1 | 0.118 µM (active) | 
CN1CCC(CNc2ccc3ncc(-c4cccc(OC(F)(F)F)c4)n3n2)CC1 | 23.5 µM (active) | 
CN1CC[C@@H](c2c(O)cc(O)c3c(=O)cc(-c4ccccc4Cl)oc23)[C@@H](O)C1 | 0.148 µM (active) | 
O=c1[nH]nc(Sc2ncc([N+](=O)[O-])s2)n1-c1ccc2c(c1)OCCO2 | 5.9 µM (active) | 
O=C(CCCCCCC(=O)Nc1ccc([C@H]2O[C@@H](CSc3nc(-c4ccccc4)c(-c4ccccc4)o3)C[C@@H](c3ccc(CO)cc3)O2)cc1)NO | 14.8 µM (active) | 
Cc1ccc(CN2CCNCC2)cc1NC(=O)CNc1ccc(F)c(F)c1 |  | -5.8% (inactive)
Nc1nccc(Oc2ccc(NC(=O)c3c[nH]cc(-c4ccc(F)cc4)c3=O)cc2F)c1Cl | 18.7 µM (active) | 
Cn1c(CNc2ccc(C(=N)N)cc2)nc2cc(C(=O)N(CCC(=O)O)c3ccccn3)ccc21 |  | 7.77% [at 16.1 µM] (inactive)
CC(C)(O)c1cc2nc(-c3cnc(N)nc3)nc(N3CCOCC3)c2s1 | 0.0469 µM (active) | 
CS(=O)(=O)c1ccc(-c2cnc(N)c(C(=O)Nc3ccccc3)n2)cc1 |  | -20.2% (inactive)
Cc1nc2cnc3ccc(C#Cc4cccnc4)cc3c2n1-c1ccc(C(C)(C)C#N)cc1 | 0.0743 µM (active) | 
O=C(c1ccc(Nc2nccc(-c3cc4ccccc4s3)n2)cc1)N1CCC(N2CCCC2)CC1 | 18.7 µM (active) | 
Cc1cc(Nc2nc(N[C@@H](C)c3ccc(F)cc3)c(C#N)cc2F)n[nH]1 | 3.72 µM (active) | 
CC(=O)OCC(=O)[C@@]1(O)[C@H](C)C[C@H]2[C@@H]3C=C(C)C4=Cc5c(cnn5-c5ccccc5)C[C@]4(C)[C@@H]3[C@@H](O)C[C@@]21C | 18.7 µM (active) | 
O=c1c2ccccc2nc2n1CCc1c-2[nH]c2ccccc12 |  | 3.27% (inactive)
CCS(=O)(=O)c1cccc(-c2cc(C(=O)NC3CCN(C)CC3)c(C)c3[nH]c4ncc(C)cc4c23)c1 | 14.8 µM (active) | 
Nc1nc(-c2nn(Cc3ccccc3F)c3ncccc23)nc(N)c1N1CCOCC1 |  | -29.8% (inactive)
Cc1[nH]c2ccccc2c1CCNCc1ccc(C=CC(=O)NO)cc1 | 0.469 µM (active) | 
CCCCOc1c(C(=O)c2c(F)cc(C)cc2F)cnc2n[nH]cc12 | 11.8 µM (active) | 
Cc1cccc(C=NNc2cc(N3CCOCC3)nc(OCCc3ccccn3)n2)c1 |  | -25.7% (inactive)

SMILES | Potency | activity change, negative = cytotoxic
CCn1nnc2c(N3CCOCC3)nc(-c3ccc(NC(=O)Nc4ccc(C(=O)N5CCN(C)CC5)cc4)cc3)nc21 | 0.0469 µM (active) | 
Cc1cn2cc(C(=O)N(C)CCO)cc(N[C@@H]3CCOc4cccc(C)c43)c2n1 |  | -22.4% (inactive)
O=C(NCCS(=O)(=O)c1ccc(C(F)(F)F)cn1)c1ccc(Cl)cc1 |  | -9.18% (inactive)
CNC(=O)c1c(F)cccc1Nc1nc(Nc2cc3c(cc2OC)CCN3C(=O)CN(C)C)nc2[nH]ccc12 | 18.7 µM (active) | 
CC(=O)Nc1sc2c(c1-c1nc3ccccc3s1)CNC2 |  | -16.5% (inactive)
Cc1[nH]nc2ccc(-c3cncc(OC[C@@H](N)Cc4ccccc4)c3)cc12 | 2.96 µM (active) | 
CC[C@@]1(O)C(=O)OCc2c1cc1n(c2=O)Cc2cc3cc(O)ccc3nc2-1 | 0.0935 µM (active) | 
Nc1ccn([C@@H]2CS[C@H](CO)O2)c(=O)n1 |  | -3.62% [at 92.7 µM] (inactive)
COc1ccc(-c2cc3c(C)nc(N)nc3n(C3CCC(OCCO)CC3)c2=O)cn1 (stereo not given) | 0.0187 µM (active) | 
COc1cc2c(NC3CCN(C(C)C)CC3)nc(C3CCCCC3)nc2cc1OCCCN1CCCC1 | 23.5 µM (active) | 
C=C1C(=CC=C2CCC[C@]3(C)[C@@H]([C@H](C)C=C[C@H](C)C(C)C)CC[C@@H]23)C[C@@H](O)C[C@@H]1O | 5.9 µM (active) | 
O=C(O)[C@H](Cc1c[nH]c2ccccc12)N1C(=O)c2ccccc2C1=O |  | -13.2% [at 92.7 µM] (inactive)
COc1c(N2C[C@@H]3CCCN[C@H]3C2)c(F)cc2c(=O)c(C(=O)O)cn(C3CC3)c12 |  | 39% (inactive)
O=C(C=Cc1c(C(=O)O)[nH]c2cc(Cl)cc(Cl)c12)Nc1ccccc1 |  | -6.67% (inactive)
C=CC(=O)Nc1cc2c(Nc3ccc(F)c(Cl)c3)ncnc2cc1C#CC(C)(C)N1CCN(C)CC1 | 5.9 µM (active) | 
COc1ccc2c(c1)CC[C@@H](CN(C)CC(=O)O)[C@H]2c1ccccc1 | 2.96 µM (active) | 
COc1cc(C)c(Sc2cnc(NC(=O)c3ccc(CNC(C)C(C)C)cc3)s2)cc1C(=O)N1CCN(C(C)=O)CC1 (stereo not given) | 11.8 µM (active) | 
O=C(O)CCCc1c[nH]c2ccccc12 |  | -27% (inactive)
COc1ccc(C=Cc2cc(OC)c(OC)c(OC)c2)cc1O |  | -35.8% (inactive)
CN1CCN(Cc2ccc(NC(=O)Nc3ccc(Oc4cc(NC(=O)C5CC5)ncn4)cc3)cc2C(F)(F)F)CC1 | 1.87 µM (active) | 
